Assay outcomes (PubChem BioAssay)
rTrxR1 inhibitor – inhibitors of rat thioredoxin reductase 1; O89049; recombinant rTrxR1, NADPH fluorescence consumption, selenite substrate; Potency, µM (doses to about 114 µM), for inactives: at the top dose activity change, negative = inhibition, most hits filed as inhibitors; 1% of 390,000 active; also: potency is read from the fitted curve at half-maximal effect; % is scaled to controls: 0 for no effect and ±100 for the full control effect; nearly all actives have a fitted effect of over 65% in size
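Rat TrxR1 (90 nM in the dispensed reagent) was pre-reduced with 400 uM NADPH for 5 min at room temperature, then incubated with compound for 15 min. After 400 uM selenite was added, NADPH fluorescence (Ex 340/Em 450 nm) was followed for 8 min.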
IDH1 R132H inh – inhibitors of human mutant IDH1 R132H; IDH1-R132H enzyme, NADPH consumption, diaphorase/resazurin fluorescence; Potency, µM (series often up to 76.6 µM), inactives show at the top dose activity change, negative = inhibition, hits mostly inhibitors; 0.093% of 390,000 active; AID 602179; also: potency is read from the fitted curve at half-maximal effect; % is scaled to controls: 0 for no effect and ±100 for the full control effect; nearly all actives have a fitted effect of over 65% in size
Target sequence (O75874 whole entry R132H, stated change not applied): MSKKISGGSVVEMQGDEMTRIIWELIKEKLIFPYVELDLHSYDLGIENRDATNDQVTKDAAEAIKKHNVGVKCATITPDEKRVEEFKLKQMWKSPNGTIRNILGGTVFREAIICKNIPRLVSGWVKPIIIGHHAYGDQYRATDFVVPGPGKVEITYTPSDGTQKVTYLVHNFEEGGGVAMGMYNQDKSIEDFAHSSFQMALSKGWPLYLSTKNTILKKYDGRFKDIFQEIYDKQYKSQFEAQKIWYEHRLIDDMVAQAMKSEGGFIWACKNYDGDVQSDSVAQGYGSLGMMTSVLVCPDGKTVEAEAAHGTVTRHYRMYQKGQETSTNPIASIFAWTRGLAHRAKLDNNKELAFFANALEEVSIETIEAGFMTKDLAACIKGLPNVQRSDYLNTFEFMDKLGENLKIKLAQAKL
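IDH1-R132H (0.5 ug/mL dispensed) in pH 7.5 Tris buffer was preincubated 30 min with compound, then given a substrate mix of 0.016 mM NADPH and 2 mM alpha-KG for 80 min at room temperature; remaining NADPH was read by diaphorase/resazurin fluorescence.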
Eya2 inh – inhibitors of human Eya2 phosphatase activity; O00167; recombinant Eya2, OMFP fluorescence dephosphorylation (OMFP is methylfluorescein phosphate); 0.006% of 330,000 active; Potency, µM (titrated, usually from 76.9 µM), inactives show at the top dose activity, negative = inhibition, most hits filed as inhibitors; also: potency is read from the fitted curve at half-maximal effect; % is scaled to controls: 0 for no effect and ±100 for the full control effect
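Eya2 (0.2 uM) preincubated 10 min at ambient with compound, then OMFP substrate added at 50 uM; 10 min reaction in 50 mM HEPES pH 7.5, 50 mM NaCl, 5 uM MgCl2, 0.05% BSA, 1 mM DTT. Fluorescence read at Ex 485/Em 525 nm.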
FBPA coupling cs – coupling enzyme interference in Giardia aldolase counter-screen; coupling enzyme system counterscreen, AmpLite Red fluorescence; activity change, negative = inhibition, % at 58.2 µM, hits read low; 0.67% of 290,000 active; AID 2472; in the data active = activity change below about -30%; also: % is scaled to controls: 0 for no effect and ±100 for the full control effect
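Compounds tested against the coupling enzymes alone at 57.5 uM final; readout was AmpLite Red fluorescence (525/598 nm) after 20 min at RT.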
TrxR1 substrate – is turned over as a substrate by rat TrxR1; O89049; Potency, µM (top dose mostly 114 µM), for inactives: at the top dose activity change, negative = substrate turnover; 0.01% of 390,000 active; purified TrxR1 substrate turnover, NADPH consumption readout; also: potency is read from the fitted curve at half-maximal effect; % is scaled to controls: 0 for no effect and ±100 for the full control effect; nearly all actives have a fitted effect of over 50% in size
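Rat TrxR1, dispensed at 90 nM, was prereduced with 400 uM NADPH (final) for 5 min at ~22 deg C, then incubated with compound 15 min before 400 uM selenite. A first-read NADPH fluorescence drop versus no-compound background flagged substrates.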
Resorufin autofl – counter-screen for mutant IDH1 inhibitors: fluorescence interference; Resorufin detection reagent fluorescence interference, cell-free; shares compounds with IDH1 R132H inh; 750 tested, under 10 active; inhibition of signal, % at 51.2 µM; AID 623980;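 also: 0% = wells with normal resorufin and full inhibition = wells lacking resorufin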
WT IDH1 inh – wild-type IDH1 (human) inhibition counterscreen; 9% of 750 active; shares compounds with IDH1 R132H inh; WT IDH1 enzyme, NADPH diaphorase/resazurin fluorescence; AID 623995; Potency, µM (series often up to 115 µM), without a hit: at the top dose activity change, negative = inhibition, usual class: inhibitors;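 also: potency is read from the fitted curve at half-maximal effect; 0% = full WT IDH1 enzyme control and full inhibition = no enzyme wells; nearly all actives have a fitted effect of over 55% in size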
Target sequence (O75874 whole entry, looked up): as the sequence (O75874 whole entry R132H, stated change not applied) above, with H132R counted along it
IDH1 R132H conf – mutant IDH1 (human) inhibition, confirmed; shares compounds with IDH1 R132H inh; IDH1 R132H enzyme, NADPH diaphorase/resazurin fluorescence; Potency, µM (series often up to 76.6 µM), inactives show top-dose activity change, negative = inhibition, most hits filed as inhibitors; 83% of 750 active; AID 624002; also: potency is read from the fitted curve at half-maximal effect; nearly all actives have a fitted effect of over 50% in size
Starred values were filed as active, the others as inactive; ? = inconclusive; / = no result given; [ ] = dose if it differs, or a comment. The list is not random: actives were taken first. Their share in the collection is about 1.5%. Unless noted, calls follow the shape of the dose curve; as a rule, active = well fitted curve in the direction sought with a large enough effect; inconclusive = small, poorly fitted or top-dose-only effect, or another doubt; inactive = no such curve, though single readings can be large; an effect the other way counts as inactive or inconclusive.

SMILES	rTrxR1 inhibitor	IDH1 R132H inh	Eya2 inh	FBPA coupling cs	TrxR1 substrate	Resorufin autofl	WT IDH1 inh	IDH1 R132H conf
CCOC(=O)c1ccc(N2C(=O)c3[nH]nc(-c4ccccc4)c3C2c2cccs2)cc1 (centres undefined)	25%	?	/	/	-3%	2	11%	-14%
C[C@H](NC(=O)[C@@H](Cc1c[nH]c2ccccc12)NC(=O)[C@@H](N)Cc1cnc[nH]1)C(=O)N[C@@H](Cc1c[nH]c2ccccc12)C(=O)N[C@H](Cc1ccccc1)C(=O)N[C@@H](CCCCN)C(N)=O	/	/	/	0	/	/	/	/
CCc1ccc(N(C(=O)c2ccco2)C(C(=O)NC2CCCC2)c2ccco2)cc1 (centres undefined)	3%	?	/	/	-1%	-7	-7%	40µM*
Cc1cc(C(C)(C)C)oc1C(=O)N1CCN(C(=O)c2oc(C(C)(C)C)cc2C)CC1	16%	40µM*	-7%	4	1%	-13	?	14µM*
CC(C)=CC(=O)OCC(=O)Nc1ccccc1Cl	-13%	0%	-2%[15.4 µM]	3	-7%	/	/	/
CCCCCCCCSC1=CC(=O)C(OC)=C(OC)C1=O	/	19%	/	/	/	/	/	/
CC(=O)c1cccc(OCc2cc(C(=O)N(C)CCc3ccccn3)no2)c1	-28%	-22%	15%	0	-2%	/	/	/
COC(=O)CCCC1=CC2=CC(=O)C(C)(OC(=O)c3cccs3)C(=O)C2=CN1c1ccccc1 (centres undefined)	-8%[57.1 µM]	17%	/	-11	-6%	/	/	/
O=C(O)c1ccnc2c(O)cccc12	/	/	-21%	/	/	/	/	/
Cc1nc([N+](=O)[O-])cn1CC(O)c1ccc2c(c1)OCCCO2 (centres undefined)	-3%	/	/	/	-1%	/	/	/
COc1ccc(N(C)C(=O)c2ccc3c(Cl)c4c(nc3c2)CCCC4)c(OC)c1	?	?	-4%	-1	-14%	-7	0%	40µM*
CC(=O)NC(c1ccco1)c1cc(Cl)c2ccc(N(C)C)nc2c1O (centres undefined)	/	/	-2%	/	/	/	/	/
Cc1ccccc1NCC(=O)c1ccc(Br)cc1	8%	?	2%	5	8%	2	103%	45µM*
c1cn2cc(-c3ccc4c(c3)OCO4)nc2s1	20%	23µM*	-30%	-1	2%	-4	141%	50µM*
CC(C)c1ccc(/C=N/Nc2cc(N3CCOCC3)nc(N3CCOCC3)n2)cc1	-5%	5%	-5%	-3	-8%	/	/	/
CC(=O)N1c2ccc(Cl)cc2C2C=CCC2C1c1cccc2ccccc12 (centres undefined)	-2%	15µM*	?	-8	-2%[11.4 µM]	11	40µM*	6.3µM*
CCOC(=O)N1CCN(/[N+]([O-])=N/OCOC)CC1	15%	/	/	/	4%	/	/	/
COc1c(OC(C)=O)ccc(/C=C/c2ccc3ccccc3n2)c1[N+](=O)[O-]	11%	?	-8%	1	-6%	-15	2%	32µM*
CCOc1ccc(C2c3c(-c4ccccc4O)n[nH]c3C(=O)N2Cc2cccnc2)cc1OC (centres undefined)	4%	?	/	/	-6%	1	-12%	32µM*
O=C(NC1CCCC1)C(c1ccccc1)N(Cc1ccco1)C(=O)Cc1cccs1 (centres undefined)	-6%	?	-20%	2	0%	-5	2%	28µM*
CCOC(=O)C1=C(C)N=C2c3ccccc3C(=O)C2C1c1ccc(Cl)cc1 (centres undefined)	-16%[57.1 µM]	-9%	-13%	-6	-4%[57.1 µM]	/	/	/
C[C@@H](Oc1ccc(Oc2cnc3ccc(Cl)cc3n2)cc1)C(=O)O	-2%	/	/	/	/	/	/	/
Cc1ccc(NC(=O)c2cnn3c2NC(=C2CC2)C=C3C(F)F)cc1	-17%	/	/	/	-10%	/	/	/
CC(C)c1ccc(NC(=O)c2cc3c([nH]c2=O)CC(C)(C)CC3=O)cc1	10%	/	/	/	-1%	/	/	/
COc1ccc(N(C(=O)c2ccco2)C(C(=O)NC2CCCCC2)c2ccccc2)cc1 (centres undefined)	3%[57.1 µM]	?	/	/	-10%[57.1 µM]	-10	-20%	20µM*
SMILES	rTrxR1 inhibitor	IDH1 R132H inh	Eya2 inh	FBPA coupling cs	TrxR1 substrate	Resorufin autofl	WT IDH1 inh	IDH1 R132H conf
CCN1CC=C2C(C#N)=C(N)C(C#N)(C#N)C(c3cc(Cl)ccc3Cl)C2C1 (centres undefined)	-15%	?	14%	1	72%	3	6%	-17%
COc1cccc(-c2nnc3n2N=C(c2ccc(OC)cc2OC)CS3)c1	/	/	/	2	/	/	/	/
CC(C)=CCc1c2c(c3occ(-c4ccc(O)c(O)c4)c(=O)c3c1O)C=CC(C)(C)O2	-14%	52µM*	/	-11	-6%	0	-12%	45µM*
O=S(=O)(NC(=S)NC1CCCCC1)c1cccs1	?	-1%	5%	2	12%[57.1 µM]	/	/	/
CN(C)c1ccc(/C=C/c2ccnc3ccccc23)cc1	1%	/	/	/	10%[0.0914 µM]	/	/	/
O=C(CSc1nnc(-c2ccccc2)n1Cc1ccccc1)N1CCCC1	30%[57.1 µM]	1%	7%	-2	18%[57.1 µM]	/	/	/
CCn1c2ccccc2c2c3ncc4cccn4c3ccc21	-15%	?	13%	-4	23%	7	45µM*	14µM*
COc1ccc(N(C(=O)c2ccco2)C(C(=O)NC2CCCC2)c2ccccc2)cc1 (centres undefined)	2%	?	-8%	0	-7%	0	11%	40µM*
Cc1cc(O)c(C(C)C)cc1C1(c2cc(C(C)C)c(O)cc2C)OC(=O)c2ccccc21	29%	16µM*	-1%	-7	0%	0	-6%	16µM*
COc1cc(/C=C2\SC(c3ccccc3)=NC2=O)cc(Cl)c1O	-39%	58µM*	18%	1	-5%[57.1 µM]	-4	7%	45µM*
COc1ccc(-c2sc(Nc3ccc(F)c(F)c3F)nc2CCC(=O)NN)cc1	12%	29µM*	-7%	0	-1%	-9	-21%	28µM*
CCCCNc1c(-c2cccc(-c3ccc(OC)cc3)c2)nc2ccc(C)cn12	28%	?	4%	/	52%	-7	?	6.3µM*
CC(C)c1ccc(S(=O)(=O)N2CCN(CCC(=O)Nc3ccc(N(C)C)cc3)CC2)cc1	3%[57.1 µM]	46µM*	-39%	-3	3%[57.1 µM]	-1	-1%	22µM*
